This passage reports AC50 and outcome results from PubChem BioAssay (EPA / NIEHS).

“And” between values parts separate entries of the source, which are not always exact repeats. Equal values may be shown once. The source made the active and inactive calls. How the source made its calls: active means hit-call score of the fitted dose curve at least 0.9, where 1 is the maximum; inactive means score below 0.9.

This assay is described as follows: CCTE_Shafer_MEA_dev_correlation_coefficient_mean: CCTE's Neural Network Formation Assay for Mean Correlation Coefficient, Shafer Lab (AID 2284093).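 On AC50: well mean pairwise spike train correlation integrated as AUC over recording days 5 to 12.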 How it is done: CCTE_Shafer_MEA_dev assay is conducted using Axion Biosystems 48 well microelectrode array (MEA) plates and Maestro recording system. Each well of the MEA plate contains a grid of 16 microelectrodes embedded in the culture surface. Electrically active cells, such as neurons, can be cultured over the electrodes, and electrical activity in these cells can be recorded extracellularly. The spontaneous firing of neurons is captured from each electrode on a microsecond timescale providing both temporally and spatially precise data. […] The CCTE_Shafer_MEA_dev assay uses primary cultures of rat cortical neurons. Recordings are made on days post-plating 5, 7, 9 and 12. As these cultures mature over time, neural networks develop functional activity and form cohesive networks in which electrical activity can be highly coordinated. CCTE_Shafer_MEA_dev_correlation_coefficient_mean is 1 of 19 assay components of the CCTE_Shafer_MEA_dev assay. It measures the correlation coefficent of spikes (action potential firings) between every pair of electrodes in a well during a recording in a microelectrode array (MEA) using Axion Biosystems Maestro 768 channel amplifier with the AxIS adaptive spike detector. The pairwise correlations are averaged across active electrodes to report a well-mean value. To collapse across multiple recordings made on days post-plating 5, 7, 9 and 12, the trapezoidal area-under-the-curve of the component is calculated.Data from the assay component CCTE_Shafer_MEA_dev_correlation_coefficient_mean was analyzed into 1 assay endpoint. This assay endpoint, CCTE_Shafer_MEA_dev_correlation_coefficient_mean, was analyzed in the negative analysis fitting direction relative to DMSO as the negative control and baseline of activity. Using a type of functional reporter, gain or loss-of-signal activity can be used to understand electrical activity.
On the day prior to culture, each well was coated thoroughly with 150 uL of 0.05% polyethyleneimine (PEI, Sigma Cat P3143) in 50 mM HEPES (Sigma Cat H7523) at a pH of 8. The plate was incubated at 37C for one hour. PEI was rinsed out with 500 uL of sterile water three times. Plates were stored at 4C until the day of culture. This culture was plated at a seeding density of 1.5 x 10^5 cells/well on a 48-well MEA plate, prepared as described above. Cells were administered via a 25 uL media/laminin ([…]; Sigma Cat L2020-1MG) drop directly onto the microelectrode array, as adding the cells with the laminin results in better attachment than pre-coating with laminin. After 2 hours, an additional 475 uL of cortical media was added and the cells returned to the incubator. Exposure starts at day 0 of plating and is continued over twelve days of network development until the experiment is terminated. Cells are fed with fresh medium on DIV 5 and 9, following the recordings on those days. The entire volume of media in the well is exchanged and any vehicle or compound treatment is renewed. Complete details are found in OP-NHEERL/ISTD/SBB/TJS/2015-03-r0 (available on request, email shafer.tim@epa.gov). Measurement of the electrical activity is non-invasive, and recordings can be made from the same plate over multiple different days of the culture. In cortical neurons, this allows for the measurement of extracellular action potentials over the period during which networks form in the MEA plate.
Consider `CN(C)C(=O)C(CCN1CCC(O)(c2ccc(Cl)cc2)CC1)(c1ccccc1)c1ccccc1`, for which the AC50 was 1.35 µM (active) and 766 nM (active) and 2.54 µM (active).
Consider `CC1(C)S[C@@H]2[C@H](NC(=O)[C@H](N)c3ccc(O)cc3)C(=O)N2[C@H]1C(=O)O`, for which the result was inactive.
Consider `CN(C)CCC(c1ccc(Cl)cc1)c1ccccn1` (stereo not given), for which the outcome was inactive.
On the same count and under the same terms, with `NC(N)=Nc1nc(CSCCC(N)=NS(N)(=O)=O)cs1` the entry was “inactive”.
Regarding `Cc1c(O)cccc1C(=O)N[C@@H](CSc1ccccc1)[C@H](O)CN1C[C@H]2CCCC[C@H]2C[C@H]1C(=O)NC(C)(C)C`, the half-maximal activity concentration (AC50) was 1.78 µM (active).
As to `C[C@H](CS)C(=O)N1CCC[C@H]1C(=O)O`, the outcome was inactive.
On to `CC1(C)S[C@@H]2[C@H](NC(=O)[C@H](N)c3ccccc3)C(=O)N2[C@H]1C(=O)O`, for which the outcome was inactive.
In the case of `CC[C@H](C)C(=O)O[C@H]1CCC=C2C=C[C@H](C)[C@H](CC[C@@H]3C[C@@H](O)CC(=O)O3)[C@H]21`, the AC50 is 571 nM (active) and 928 nM (active).
As to `CC(C)(C)NCC(O)c1cc(O)cc(O)c1` (stereo not given), the result was inactive.
`c1ccc2cc3c4ccccc4c4ccccc4c3cc2c1`: the AC50 is 3.22 µM (active).
In the case of `C[C@@H]1C[C@H]2[C@@H]3CCC4=CC(=O)C=C[C@]4(C)[C@@]3(F)[C@@H](O)C[C@]2(C)[C@@]1(O)C(=O)CO`, the molecule was called inactive.
Consider `[Cl-].[Cl-].[NH2-].[NH2-].[Pt+4]`, for which the outcome was inactive.
With `c1cc2ccc3ccc4ccc5cccc6c(c1)c2c3c4c56`, the call was inactive.
On to `COc1ccc2cc3[n+](cc2c1OC)CCc1cc2c(cc1-3)OCO2`, for which the AC50 was 0.106 µM (active).
On the same count and under the same terms, the result for `CNCCC(Oc1ccc(C(F)(F)F)cc1)c1ccccc1` (stereo not given) reads 4.19 µM (active).
